From paper PMC5540273 (PLoS ONE, 2017)

Legend:
Conditions in all cases: concentration: 1 μM, replicates: in singlicate; n = 1
CAMK1 = tested on: CAMK1
CAMK2A = tested on: CAMK2A
CAMK2B = tested on: CAMK2B
CAMK2D = tested on: CAMK2D
CAMK2G = tested on: CAMK2G
CAMK4 = tested on: CAMK4
CAMKK1 = tested on: CAMKK1
CAMKK2 = tested on: CAMKK2
CASK = tested on: CASK
CDC2L1 = tested on: T1, CDC2L1
T1 construct: gene CDK11B
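Also: KINOMEscan kinase panel screen.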

| SMILES | %Inh (CAMK1) [%] | %Inh (CAMK2A) [%] | %Inh (CAMK2B) [%] | %Inh (CAMK2D) [%] | %Inh (CAMK2G) [%] | %Inh (CAMK4) [%] | %Inh (CAMKK1) [%] | %Inh (CAMKK2) [%] | %Inh (CASK) [%] | %Inh (CDC2L1) [%] |
| --- | --- | --- | --- | --- | --- | --- | --- | --- | --- | --- |
| COC(=O)Nc1nc2ccc(Oc3ccc(NC(=O)Nc4cc(C(F)(F)F)ccc4F)cc3)cc2[nH]1.Cl [GW654607] | 2 | 0 | 0 | 0 | 15 | 0 | 6 | 6 | 12 | 0 |
| Cc1ccc(-c2ccc3occ(-c4ccc(S(C)=O)cc4)c3c2)nn1 (stereo not shown) | 0 | 0 | 0 | 7 | 0 | 18 | 11 | 20 | 0 | 0 |
| Cc1ccccc1CC(=O)N1CCc2cc(-c3cn(C)c4ncnc(N)c34)ccc21 [GSK2603346] | 16 | 0 | 0 | 0 | 5 | 5 | 0 | 0 | 0 | 0 |
| Fc1cc(Cl)ccc1Nc1ccnc2cc(-c3ccc(CN4CCOCC4)o3)ccc12 [GW560109] | 0 | 0 | 0 | 0 | 0 | 13 | 0 | 0 | 16 | 0 |
| COC(=O)Nc1nc2cc(Oc3ccc(NC(=O)Nc4cccc(SC)c4)cc3)ccc2[nH]1.Cl [GW697999] | 11 | 18 | 28 | 0 | 12 | 0 | 0 | 0 | 16 | 0 |
| COc1cc(Nc2ccnc3cc(-c4ccncc4)ccc23)cc(OC)c1OC.Cl [GW494610] | 20 | 0 | 0 | 0 | 7 | 0 | 7 | 0 | 15 | 0 |
| Cc1cc(-c2c(-c3ccc(F)cc3)ncn2CCCN2CCOCC2)nc(N)n1 [SB-222517] | 17 | 0 | 30 | 0 | 8 | 13 | 25 | 0 | 33 | 0 |
| COc1cccc(CC(=O)N2CCc3cc(-c4cn(C)c5ncnc(N)c45)ccc32)c1 [GSK2608899] | 16 | 0 | 0 | 15 | 27 | 13 | 7 | 9 | 16 | 1 |
| CN(C)c1ncnc2nc[nH]c12 [SKF-31736] | 0 | 12 | 0 | 29 | 29 | 0 | 15 | 25 | 41 | 0 |
| CCOc1nccc(-c2c(-c3ccc(F)cc3)ncn2C2CCNCC2)n1 [SB-249175] | 0 | 0 | 0 | 0 | 0 | 11 | 1 | 15 | 0 | 3 |
| Nc1ncc(-c2ccc3nccc(-c4ccncc4)c3c2)cc1S(=O)(=O)N1CCCCC1 [GSK1693850] | 18 | 4 | 0 | 0 | 14 | 0 | 24 | 33 | 24 | 0 |
| Cc1ccc(O)cc1Nc1ccnc2cc(-c3ccc(CN4CCCCC4)o3)ccc12 [GW557777] | 4 | 0 | 13 | 10 | 8 | 0 | 10 | 9 | 2 | 20 |
| COc1ccc(C2=C(Nc3cccc(O)c3)C(=O)NC2=O)cc1 [SB-390766] | 23 | 0 | 0 | 11 | 0 | 0 | 0 | 0 | 39 | 0 |
| Fc1cc(Cl)ccc1Nc1ccnc2cc(-c3ccc(CN4CCSCC4)o3)ccc12 [GW560106] | 21 | 0 | 0 | 5 | 17 | 0 | 25 | 21 | 0 | 0 |
| Cc1cccc(Nc2nc(N[C@H]3CCCC[C@H]3N)ncc2C(N)=O)c1.Cl [GSK986310] | 54 | 0 | 0 | 16 | 33 | 72 | 22 | 26 | 56 | 0 |
| COc1cc(Nc2nccc(N3CCC(NS(=O)(=O)c4ccc(NC(C)=O)cc4)CC3)n2)cc(OC)c1OC [GSK1379825] | 37 | 0 | 0 | 7 | 12 | 0 | 23 | 8 | 19 | 0 |
